Data taken from publication PMC5540273 (PLoS ONE, 2017).

Tested on: WEE2
Conditions: concentration: 1 μM, replicates: in singlicate; n = 1
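Further: KINOMEscan kinase panel screen.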

Row | SMILES | %Inh
1 | Nc1ncnc2[nH]c(-c3ccccc3)nc12 [AH5015] | 0%
2 | Cc1cc(-c2ccc3c(c2)CC[C@@H](N[C@@H](C)c2ccccc2)C3)cnc1N.Cl [GW412617] | 11%
3 | Cc1ccc(-c2cc(-c3c[nH]nc3-c3ccccn3)ccn2)cc1 [GW684088] | 0%
4 | O=C(Nc1n[nH]c2cc(-c3cccc(F)c3F)ccc12)C1CC1 [SB-733894] | 0%
5 | O=C(Nc1ccc2c(c1)OCO2)NC1CCN(c2ccnc(Nc3ccc(F)cc3)n2)C1 (centres unmarked) [GSK1379724] | 4%
6 | O=c1cc(N2CCOCC2)nc2n(Cc3cccc(Cl)c3Cl)ccn12 [GSK2286295] | 0%
7 | COc1cccc(NC(=O)NC2CCN(c3ccnc(Nc4ccc(F)cc4)n3)C2)c1 (centres unmarked) [GSK1379721] | 0%
8 | CN(C)CCN(C)C(=O)c1cc(-c2ccncc2)c(-c2ccc(Cl)c(O)c2)o1.Cl.Cl [SB-710397] | 5%
9 | CC(C)(C)c1ccc(C(=O)Nc2cn3cc(Cl)ccc3n2)cc1 | 0%
10 | COc1cc2nccc(Nc3ccc(NC(=O)c4ccc(C)cc4)c(O)c3)c2cc1OC.Cl [GW440132] | 11%
11 | O=C1NC(=O)C(N2CCc3ccccc32)=C1c1ccccc1Cl [SB-373598] | 9%
12 | COc1cc2ncn(-c3cc(OCC4CCCO4)c(C(N)=O)s3)c2cc1OC (centres unmarked) [GSK204607] | 3%
13 | COc1cc(Nc2nccc(N3CCC(NC(=O)Nc4cc(C)ccc4C)C3)n2)cc(OC)c1OC (centres unmarked) [GSK1379762] | 9%
14 | Cl.NC(=O)c1cccc(Nc2nccc(Nc3ccc(Oc4cccc(Cl)c4)c(Cl)c3)n2)c1 [GW659008] | 12%
